The nature of assay [1]: inhibitors of TNFa-induced NFkB p65 translocation, primary screen, imaging, HUVEC, MLSMR starter and 10KST1 sets (AID 438;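 active means inhibition above 20% together with a positive visual image hit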;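 further: compound added about 3h40 before a 20 min TNFalpha stimulation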;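 on inhibition: signal is the nuclear over cytoplasmic p65 intensity ratio per well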). Particulars: HUVEC TNFa-induced p65 nuclear translocation; cell count: measured here: nuclei count (cytotoxicity indicator), at 2.08 µM; inhibition: at 2 µM, stronger effect = higher value, 0% TNFa-plus-vehicle, 100% no-TNFa wells.
The nature of assay [2]: inhibitors of mutant huntingtin aggregation, primary screen, imaging, exon1htt(103Q)mCFP cells, high-content imaging (AID 483;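 active means visual image review flags a hit and inhibition of aggregation exceeds 20%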;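 further: compound exposure lasted 3 days before fixation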;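 on nuclei count: percent of the per-plate median nuclei count of sample wells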). The following applies: exon1htt(103Q)mCFP cell line, aggregate imaging, at 2 µM; inhibition of aggregation: stronger effect = higher value; nuclei count: measured here: cell count, toxicity.
A short description of assay [3]: inhibitors of E-selectin induction by TNFa, primary screen, imaging, HUVEC, immunofluorescence, MLSMR starter and 10KST1 sets (AID 487;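 active means visually confirmed hit in the image check and inhibition above 20%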;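 on inhibition: signal is fraction of cell area covered by stained E-selectin grains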;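 on nuclei count: 100% = median nuclei count of all wells on the same plate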). The following applies: HUVEC TNFalpha-induced E-selectin immunofluorescence imaging, at 2 µM; inhibition: stronger effect = higher value; nuclei count: measured here: cell number, toxicity.
Assay [4] addresses Voltage-gated potassium channel subunit beta-2 (Rattus norvegicus) (UniProt P62483). Description: KvBeta enzyme negative modulators, primary screen, biochemical, NADPH fluorescence (AID 622;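 active means fluorescence slope higher than the sample average by over 3 SD, cut at about -0.22 in these data, passing the limit was not always enough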;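 further: slope of raw intensity against log time taken from 70 to 1610 s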). Particulars: recombinant KvBeta, 4-cyanobenzaldehyde reduction, at 10 µM, stronger effect = higher value.
Assay [5] has the same target. Description: KvBeta positive modulators, primary screen, biochemical, NADPH fluorescence (AID 623;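 active means NADPH fluorescence slope more negative than the mean of all samples by about 3 SD, 99.7% confidence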;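 further: fluorescence intensity change per second fitted from 20 to 320 s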). The following applies: Recombinant KvBeta, NADPH fluorescence decrease slope, 10 min; at 10 µM; stronger effect = lower value.
The target in assay [6] is Alpha-2C adrenergic receptor (Homo sapiens) (UniProt P18825). Description: modulators of alpha2C/GIRK thallium flux, primary screen, cell-based, HEK293 alpha2C/GIRK1/2 (AID 624;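 active means fluorescence slope after compound addition differing from the mean of all screened samples at 99.7% confidence, in either direction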;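 further: slope of fluorescence ratio to pre-addition baseline per second over 15 to 24 s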). Particulars: thallium flux BTC fluorescence, at 10 µM, actives lie on both sides.
Assay [7] is described as follows: inhibitors of Sendai virus-induced IRF3 signaling, primary screen, TLR/RLR signaling modifier project, cell-based, Sendai virus stimulus, luciferase, 10K MLSCN set (AID 602276).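 Further: firefly luciferase from ISG56 promoter only with Renilla not read in this screen; 0% = Sendai virus plus DMSO and 100% = medium plus DMSO without virus.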 Particulars: HEK293 RL24 IRF3 luciferase reporter, at 10 µM, stronger effect = higher value. For orientation: A reporter such as luciferase makes a cellular process visible.
A short description of assay [8]: inhibitors of poly I:C-induced TLR3 signaling, primary screen, cell-based, poly I:C stimulus, luciferase, 10K MLSCN set (AID 602277;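 active means inhibition of the reporter signal at or above 50%; inactive means inhibition below 50%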). The following applies: HEK293-TLR3 RL24 IRF3 luciferase reporter, at 10 µM, stronger effect = higher value.

The structures appear in SMILES notation. Activity calls are given as the source filed them.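 How the source made its calls, unless noted: active means inhibition at or above 50% at 10 µM; inactive means inhibition below 50%.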

Sequence of Alpha-2C adrenergic receptor (Homo sapiens) (P18825 whole entry, looked up): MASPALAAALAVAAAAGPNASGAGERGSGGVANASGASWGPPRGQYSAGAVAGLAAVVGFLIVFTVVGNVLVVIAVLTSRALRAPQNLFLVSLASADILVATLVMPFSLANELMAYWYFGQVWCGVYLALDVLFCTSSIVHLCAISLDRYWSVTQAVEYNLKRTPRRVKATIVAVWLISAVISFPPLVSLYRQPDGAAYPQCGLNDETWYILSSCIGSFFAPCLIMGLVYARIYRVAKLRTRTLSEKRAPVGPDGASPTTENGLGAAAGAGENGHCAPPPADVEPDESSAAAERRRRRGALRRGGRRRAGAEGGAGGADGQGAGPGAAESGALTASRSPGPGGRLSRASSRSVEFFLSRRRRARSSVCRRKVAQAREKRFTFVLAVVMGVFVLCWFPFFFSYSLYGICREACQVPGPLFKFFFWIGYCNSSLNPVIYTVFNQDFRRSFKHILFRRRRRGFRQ
Sequence of Voltage-gated potassium channel subunit beta-2 (Rattus norvegicus) (P62483 whole entry, looked up): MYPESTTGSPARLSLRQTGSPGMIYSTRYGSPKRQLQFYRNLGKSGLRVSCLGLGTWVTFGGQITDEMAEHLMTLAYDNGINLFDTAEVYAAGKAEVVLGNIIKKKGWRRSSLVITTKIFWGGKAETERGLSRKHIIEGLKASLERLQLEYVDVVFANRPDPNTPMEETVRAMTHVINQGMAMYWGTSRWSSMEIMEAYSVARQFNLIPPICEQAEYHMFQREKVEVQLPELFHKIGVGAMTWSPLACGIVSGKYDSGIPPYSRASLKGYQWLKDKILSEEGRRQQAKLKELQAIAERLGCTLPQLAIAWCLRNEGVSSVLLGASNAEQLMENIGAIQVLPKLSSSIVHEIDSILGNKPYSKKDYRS

Regarding `O=C(Nc1ccccc1)c1cnc2n(c1=O)CCS2`, in assay [1], the cell count amounted to 734. For the same compound, the inhibition is -18.7% (inactive) in assay [1], -25.4% (inactive) in assay [3], -16.4% (inactive) in assay [7] and -44.7% (inactive) in assay [8]. For the same compound, the inhibition of aggregation in assay [2] is 11.2% (inactive). Moreover, the nuclei count in assay [2] came out at 106%; in assay [3], 121%. Besides, the fluorescence slope in assay [4] is -0.517 (inactive). Besides, in assay [5], the NADPH fluorescence slope was -3.2e-05 (inactive). In addition, the slope in assay [6] was 0.0079 (inactive).
For `COc1ccc(CC(=O)NC2CCN(CC(=O)Nc3ccc4c(c3)OCCO4)CC2)cc1OC`, the cell count in assay [1] was determined as 635. Moreover, the inhibition in assay [1] is -1.6% (inactive); in assay [3] it was -29.5% (inactive); in assay [7] it was 6.1% (inactive); in assay [8], -5.8% (inactive). In assay [2], the inhibition of aggregation is -5.8% (inactive). Further, the nuclei count in assay [2] was found to be 88.5%; in assay [3] it was 111%. Further, the fluorescence slope in assay [4] is -0.428 (inactive). Also, the NADPH fluorescence slope in assay [5] was -6.5e-06 (inactive). Further, in assay [6], the slope was 0.00308 (inactive).
Regarding `CN(C(=O)c1cc2sccc2n1C)C1CCCCC1`, in assay [1], the cell count came out at 227. Also, the inhibition in assay [1] is 1% (inactive); in assay [3], -64% (inactive); in assay [7], -56.2% (inactive); in assay [8] it was -93.3% (inactive). The inhibition of aggregation in assay [2] was 5.1% (inactive). In addition, the nuclei count was 80.1% in assay [2] and 116% in assay [3]. Moreover, the fluorescence slope in assay [4] was -0.487 (inactive). The NADPH fluorescence slope in assay [5] is 2.7e-05 (inactive). Besides, the slope in assay [6] is 0.00503 (inactive).
In the case of `COc1ccc(C(=O)Nc2nncs2)c(OC)c1`, in assay [1], the cell count came out at 746. In addition, the inhibition in assay [1] was 7.5% (inactive); in assay [3], -98.6% (inactive); in assay [7], -22.9% (inactive); in assay [8] it was -48.7% (inactive). For the same compound, the inhibition of aggregation in assay [2] was -7.4% (inactive). For the same compound, the nuclei count was found to be 27% in assay [2] and 111% in assay [3]. The fluorescence slope in assay [4] was -0.631 (inactive). In addition, in assay [5], the NADPH fluorescence slope is 3.8e-06 (inactive). In addition, the slope in assay [6] was 0.00588 (inactive).
Take `CN(C)c1nc(N)nc(-c2nc3ccccc3s2)n1`: the cell count in assay [1] was 824. For the same compound, the inhibition is -2.1% (inactive) in assay [1], -96.9% (inactive) in assay [3], -26% (inactive) in assay [7] and -41.6% (inactive) in assay [8]. Moreover, the inhibition of aggregation in assay [2] was -13.6% (inactive). Further, the nuclei count amounted to 97.7% in assay [2] and 122% in assay [3]. Moreover, the fluorescence slope in assay [4] was -0.489 (inactive). In addition, the NADPH fluorescence slope in assay [5] was -2.4e-05 (inactive). Besides, in assay [6], the slope is 0.00639 (inactive).
On to `COc1ccc(C)cc1S(=O)(=O)N1CCN(S(=O)(=O)c2cc(C)ccc2OC)CC1`, for which, in assay [1], the cell count amounted to 427. For the same compound, the inhibition is -0.2% (inactive) in assay [1], 17.9% (inactive) in assay [3], -3.93% (inactive) in assay [7] and 9.61% (inactive) in assay [8]. Moreover, the inhibition of aggregation in assay [2] was -15.7% (inactive). In addition, the nuclei count in assay [2] is 97.4%; in assay [3] it was 112%. The fluorescence slope in assay [4] is -0.536 (inactive). Also, the NADPH fluorescence slope in assay [5] was -3.9e-05 (inactive). In addition, the slope in assay [6] is 0.00449 (inactive).
As to `CCC(CC)n1[nH]c(=O)c2c(C)cc(C)nc21`, the cell count in assay [1] worked out at 368. In addition, the inhibition in assay [1] is 0.2% (inactive); in assay [3], 13.4% (inactive); in assay [7] it was 6.59% (inactive); in assay [8], 13.6% (inactive). The inhibition of aggregation in assay [2] was 0.4% (inactive). The nuclei count in assay [2] and in assay [3] was 106% in each case. Moreover, the fluorescence slope in assay [4] is -0.299 (inactive). In addition, the NADPH fluorescence slope in assay [5] is -6.9e-05 (inactive). Further, in assay [6], the slope was 0.00499 (inactive).
As to `COc1ccc(Cn2nnnc2C(c2cc3cc(C)cc(C)c3[nH]c2=O)N2CCOCC2)cc1` (centres undefined), in assay [1], the cell count worked out at 762. Besides, the inhibition in assay [1] is -12.9% (inactive); in assay [3], -9.5% (inactive); in assay [7], 13.8% (inactive); in assay [8], 24.9% (inactive). Besides, the inhibition of aggregation in assay [2] is 33.9% (inactive). Moreover, the figures for the nuclei count in assay [2] and in assay [3] were 113% and 108%, respectively. In addition, the fluorescence slope in assay [4] was -0.51 (inactive). Moreover, the NADPH fluorescence slope in assay [5] was -6.8e-05 (inactive). Further, the slope in assay [6] was 0.00452 (inactive).
Turning to `CC(C)Cn1c(N)c(C(=O)COC(=O)c2cc(-c3ccco3)nc3ccccc23)c(=O)n(C)c1=O`, in assay [1], the cell count was found to be 381. Besides, the inhibition is -2.2% (inactive) in assay [1], -133% (inactive) in assay [3], 15.4% (inactive) in assay [7] and -3.29% (inactive) in assay [8]. In addition, in assay [2], the inhibition of aggregation is -4.3% (inactive). Moreover, the nuclei count amounted to 100% in assay [2] and 110% in assay [3]. The fluorescence slope in assay [4] is -0.482 (inactive). Also, the NADPH fluorescence slope in assay [5] was -1.1e-05 (inactive). For the same compound, in assay [6], the slope is 0.00566 (inactive).
For `Cc1ccc(NC2=NC3(CCCCC3)N=C(N)N2)c(C)c1`, in assay [1], the cell count was 530. Besides, the inhibition in assay [1] is -4.7% (inactive); in assay [3], -59.7% (inactive); in assay [7] it was -10.3% (inactive); in assay [8], 8.58% (inactive). Also, the inhibition of aggregation in assay [2] was 4.5% (inactive). In addition, the nuclei count came out at 76.2% in assay [2] and 99.3% in assay [3]. The fluorescence slope in assay [4] is -0.598 (inactive). In assay [5], the NADPH fluorescence slope was -4.3e-05 (inactive). Further, in assay [6], the slope was 0.00486 (inactive).
Take `CCN(CC)S(=O)(=O)c1ccc(NC(=O)CN(c2cccc(F)c2)S(C)(=O)=O)cc1`: in assay [1], the cell count turned out to be 426. The inhibition in assay [1] is 1.1% (inactive); in assay [3] it was -25.3% (inactive); in assay [7] it was 8.61% (inactive); in assay [8] it was 18.3% (inactive). Further, the inhibition of aggregation in assay [2] was -25.1% (inactive). Moreover, the nuclei count in assay [2] stood at 107%; in assay [3] it was 98.6%. In addition, the fluorescence slope in assay [4] was -0.449 (inactive). The NADPH fluorescence slope in assay [5] is 2.5e-05 (inactive). For the same compound, the slope in assay [6] is 0.00334 (inactive).
In the case of `C=CCSC1=C(C#N)C(c2ccccc2C)CC(=O)N1` (centres undefined), in assay [1], the cell count is 556. For the same compound, the inhibition in assay [1] was 2.1% (inactive); in assay [3], -48.8% (inactive); in assay [7], -5.91% (inactive); in assay [8], -13.9% (inactive). In assay [2], the inhibition of aggregation was -12.2% (inactive). The nuclei count in assay [2] was found to be 94%; in assay [3], 174%. In assay [4], the fluorescence slope is -0.601 (inactive). Also, the NADPH fluorescence slope in assay [5] was -1.1e-05 (inactive). In addition, the slope in assay [6] was 0.00492 (inactive).
In the case of `O=c1[nH]c(CN2CCN(Cc3ccccc3)CC2)nc2sc3c(c12)CCC3`, the cell count in assay [1] was 406. Besides, the inhibition is -0.4% (inactive) in assay [1], -73% (inactive) in assay [3], 3.63% (inactive) in assay [7] and 17.7% (inactive) in assay [8]. Moreover, the inhibition of aggregation in assay [2] was -0.1% (inactive). Besides, the values for the nuclei count in assay [2] and in assay [3] were 109% and 99.5%, respectively. Further, in assay [4], the fluorescence slope was -0.596 (inactive). In assay [5], the NADPH fluorescence slope was -3e-05 (inactive). In assay [6], the slope was 0.00576 (inactive).
For `CC1=C(C(N)=O)C(c2cccnc2)n2nc(SCc3ccccc3Cl)nc2N1` (centres undefined), the cell count in assay [1] turned out to be 533. Moreover, the inhibition was -21.6% (inactive) in assay [1], -130% (inactive) in assay [3], -20.3% (inactive) in assay [7] and 19.5% (inactive) in assay [8]. In addition, the inhibition of aggregation in assay [2] is -13.4% (inactive). Besides, the nuclei count in assay [2] was 104%; in assay [3], 107%. Besides, the fluorescence slope in assay [4] was -0.463 (inactive). In addition, the NADPH fluorescence slope in assay [5] was -5.4e-05 (inactive). For the same compound, the slope in assay [6] is 0.00786 (inactive).

What is called inhibition is the relative decrease from the control value, in per cent.

Source of the values: PubChem BioAssay.
